In the library only some 3.3% were active in any assay of this set; here they are far more common.
PI4K2A inh: inhibitors of human PI4K2A; AID 1346378; purified PI4K2A, ADP-Glo luminescence, 1 h; active compounds read low; 420,000 tested, 0.13% active; activity change, negative = inhibition, % at 76.9 µM; Q9BTU6; in the data active means activity change below about -50%; inconclusive means mostly about -30% to -49%;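 further: -100% = wells without enzyme as full effect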
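ADP-Glo luminescence measured ADP generated by PI4K2A enzyme (4 ug/mL before mixing) with 1.2 mM PI substrate (pre-mix) and 300 microM ATP (pre-mix). Tris pH7.5 buffer with MgCl2, Triton X-100; 1 h reaction at ambient temperature.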
DRD3 agonist: D3 dopamine receptor (human) agonism; P35462; D3R DiscoveRx beta-arrestin cells, luminescence, 90 min; max activation, %; 410,000 tested, 0.58% active; AID 652048; in the data active means max activation above about 30%; further: 0% is about no effect
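Agonist-mode cell screen: cells plated at 1500/well and incubated overnight at 37 °C, then exposed to library compounds for 90 min at 37 °C. Detection reagent was added for 30–60 min at room temperature, and luminescence was read.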
LDHA block: inhibitors of human lactate dehydrogenase A; AID 1347041; 480,000 tested, 0.15% active; P00338; activity change, % (values are at about 110 or 230 µM); purified LDHA, NADH/diaphorase-resazurin fluorescence; active compounds read low; in the data active means activity change below about -30%; inconclusive means mostly about -25% to -30%;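 further: plate controls were DMSO wells for no effect and wells without enzyme for full effect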
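Human LDH5 (2 nM) was incubated with 0.06 mM NADH and 0.2 mM pyruvate for 5 min at room temperature in Tris pH 7.4. Remaining NADH was coupled through diaphorase/resazurin, and resorufin fluorescence was read at 0 and 20 min.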
PI5P4K alpha inh: PI5P4K alpha (human) kinase inhibition. PI5P4Kalpha enzyme, ADP-Glo luminescence, 60 min; active compounds read low. max response, %. 330,000 tested, 1.2% active. AID 652105; active means max response of -50% or lower; inconclusive means between -30% and -50%; inactive means -30% or higher; further: value at the top dose of about 77 µM; on the % scale 0 is the no-effect control and ±100 the full control effect
Target sequence (P48426 whole entry, looked up): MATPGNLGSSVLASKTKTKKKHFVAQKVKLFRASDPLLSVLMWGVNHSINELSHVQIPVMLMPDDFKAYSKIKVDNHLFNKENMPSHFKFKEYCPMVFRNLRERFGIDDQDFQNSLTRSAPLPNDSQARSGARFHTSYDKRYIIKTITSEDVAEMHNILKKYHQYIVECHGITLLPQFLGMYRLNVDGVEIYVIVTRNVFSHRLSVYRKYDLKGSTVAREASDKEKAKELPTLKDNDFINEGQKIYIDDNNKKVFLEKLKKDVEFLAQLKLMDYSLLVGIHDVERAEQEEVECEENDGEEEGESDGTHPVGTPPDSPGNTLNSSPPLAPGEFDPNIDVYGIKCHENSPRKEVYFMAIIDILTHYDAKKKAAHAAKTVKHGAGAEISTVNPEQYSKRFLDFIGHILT
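Reactions run in 0.038 M HEPES pH 7.4, 0.28 mM EGTA, 0.1% CHAPS and 5% DMSO, with PI5P4Kalpha, substrate, compound and 5 microM ATP final, one hour at room temperature. Readout is ADP-Glo luminescence.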
D3 antag: antagonists of human D3 dopamine receptor; 360,000 tested, 2.5% active; P35462; AID 652054; D3R cells, DiscoveRx beta-arrestin luminescence, antagonist mode; active compounds read low; max response, negative = inhibition, %; in the data active means max response below about -50%; inconclusive means no clear call, values can overlap the other calls; further: on the % scale 0 is the no-effect control and ±100 the full control effect
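Cells expressing the human receptor were seeded at 1500 cells/well, incubated overnight at 37 degrees C in 5% CO2, then exposed to library compounds with dopamine controls for 90 minutes at 37 degrees C before luminescent detection.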
Starred values were filed as active, the others as inactive; ? = inconclusive; . = not tested or not shown; ! = a repeat was not active.

SMILES	PI4K2A inh	DRD3 agonist	LDHA block	PI5P4K alpha inh	D3 antag
CC(=O)CSc1nsc(SCC(C)=O)c1C#N	-4.5	-6.3	-1.0	?	-69.1*
O=C(OCC(=O)N1CCCCC1)c1cc(NS(=O)(=O)c2ccc(Cl)c([N+](=O)[O-])c2)ccc1O	1.3	-8.3	-2.1	-11.6	-50.5*
Brc1ccc(-c2csc(N/N=C/c3ccco3)n2)cc1	161.9	30.1*	-15.3	-3.5	36.3
C[C@H](CO)N1C[C@H](C)[C@@H](CN(C)C(=O)NC2CCCCC2)Oc2ccc(NC(=O)Nc3ccc(C(F)(F)F)cc3)cc2C1=O	4.6	53.6*	1.0	0.5	29.0
COc1ccc(C(c2nnnn2Cc2ccccc2)N2CCN(C/C=C/c3ccccc3)CC2)cc1 (stereo not given)	1.0	-15.6	-4.5	-3.4	-96.1*
Cc1ccccc1-c1nnc(CN2CCN(c3ccccn3)CC2)o1	-0.7	49.8*	-4.9	.	.
CCOC(=O)c1c(-c2cccs2)csc1NC(=O)CCCC(=O)O	4.1	44.4*	-4.6	.	-5.3
CC(C)=CCC[C@@]1(C(=O)O)[C@@H]2C/C=C(\C)CC/C=C(\C)CC[C@H]1[C@]1(CC2)CO1	-10.3	.	.	.	.
COc1ccc(Br)cc1-c1nc2cccc(C)c2c(=O)o1	.	.	13.5	.	.
CN1CCc2ccccc2Cc2[nH]c3ccccc3c2CC1	6.8	-53.9	-3.9	3.2	-110.3*
O=C(OCc1ccccc1)N1CCC2CC1c1cc(N3CCNCC3)ccc12 (stereo not given)	4.0	-10.0	-31.2*	1.7	-15.1
CN(C)CC/C=C1\c2ccccc2Sc2cc(F)c(Cl)cc21	-0.7	-41.5	-2.0	0.1	-81.1*
C=CCn1c(SCC(N)=O)nc2c1c(=O)n(C)c(=O)n2C	.	.	4.6	.	.
Nc1nnc(N)c2c1no[n+]2[O-]	.	.	22.4	.	.
CCc1nnc(NS(=O)(=O)c2ccc(NC(=O)c3ccc(Cl)cc3)cc2)s1	-9.6	-4.8	-7.7	-13.5	-16.6
CC(=O)c1ccc(NC(=O)CSc2nc3ccccc3c(=O)n2CC2CCCO2)cc1 (stereo not given)	.	.	2.7	.	.
O=C(Nc1ccc(OCc2ccccc2)cc1)Nc1nnc([C@@H]2C[C@H](O)[C@@H](CO)O2)s1	-1.7	1.5	0.2	3.9	7.1
c1ccc(-c2ccccc2OCCOCCN2CCCCC2)cc1	6.1	-27.7	-17.5	-7.3	?
CCN1c2ccccc2-c2nc3ccccc3n2C1c1ccco1 (stereo not given)	-2.6	1.3	2.9	4.6	-50.3*
Cc1cccc(C(=O)NCC(=O)NCC(c2cccs2)N2CCOCC2)c1 (stereo not given)	0.4	2.7	-0.6	12.6	-2.7
CCc1cc(SC#N)cc(C)c1NC(=O)CCl	-25.6	-6.8	-8.1	1.9	-56.3*
COc1ccc(CCNC(=O)c2c(O)c3cc(OC)c(OC)cc3[nH]c2=O)cc1OC	-1.0	-4.2	3.0	-1.0	-4.1
COc1ccc(C(=O)C2CCN(C(=O)Nc3ccc(C)cc3)CC2)cc1	-2.3	17.5	9.2	1.4	5.7
Cc1ccc(C(=O)NC(=S)Nc2ccccc2C(F)(F)F)cc1C	-17.2	-1.5	-8.9	10.0	-80.4*
COCOc1cccc(CN2CCC(C)(Oc3cccc(C#N)c3)C2)c1 (stereo not given)	-7.3	-18.4	4.7	-0.3	-50.4*
SMILES	PI4K2A inh	DRD3 agonist	LDHA block	PI5P4K alpha inh	D3 antag
O=C(Nc1ccc(F)cc1)c1nc(S(=O)(=O)Cc2ccccc2)ncc1Cl	-3.9	-22.3	0.5	-8.2	-110.0*
COc1ccc(N/C=C\C(=O)c2ccc3c(c2)OCO3)cc1OC	-0.4	6.5	-1.8	-1.1	14.2
CC(C)(C)C(=O)COC(=O)c1ccccc1SCC(=O)NCC1CCCCC1	.	.	1.4	.	.
C=CCc1ccccc1OCCNCc1ccccc1	-1.6	-14.5	-20.4	3.9	-88.4*
CC(O)c1ccc(-c2ccc(CNCc3ccc(F)cc3)o2)cc1 (stereo not given)	.	.	3.8	.	.
COc1ccc(/C=C/c2nc3ccccc3n2C)cc1	-88.0*	-11.2	-3.0	-62.5*	-0.8
Cc1ccc(NC(=O)c2cccc(C(F)(F)F)c2)cc1NC(=O)c1[nH]cnc1C(N)=O	-2.3	30.7*	-8.8	-2.3	45.5
C[C@H](CO)N1C[C@H](C)[C@@H](CN(C)C(=O)c2ccc(F)cc2)Oc2cc(Br)ccc2S1(=O)=O	-4.2	-4.5	2.2	-6.4	-95.2*
COc1ccccc1C=NN1C(=O)CSC1=S	4.4	3.3	3.5	0.3	3.7
Cc1cccc(Nc2nnc(SCC(=O)NC(=O)Nc3ccc4c(c3)OCCO4)s2)c1	-3.4	-4.6	-4.2	0.5	-3.8
Cc1c(C(=O)N2CCCCC2)oc2ccccc12	3.8	-13.5	-1.7	1.5	1.3

Assay outcomes (PubChem)
